Screening results: PubChem BioAssay, SRMLSC
In the library only some 6.8% were active in any assay of this set; here they are far more common.
PMK inhibit – S. pneumoniae PMK inhibition; purified PMK, PK/LDH-coupled NADH absorbance 340 nm; inhibition, % at 10 µM; 0.49% of 65,000 active; AID 539;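 active = top-ranked compounds by inhibition in the single 10 µM screen, taking a fixed number of the strongest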;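 also: 0% = full reaction with DMSO carrier and 100% = background rate without enzyme reaction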
NADH enzymes – blocks coupling enzymes of NAD/NADH assays | coupled PK/LDH NADH assays, four targets | IC50, µM (top dose mostly 10 µM), for inactives: top-dose inhibition | 0.02% of 65,000 active | AID 774;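 active = single-dose screening hits from any of four coupled enzyme assays that gave an IC50 when retested across doses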;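 also: the DPM-DC format reads NADH fluorescence rather than 340 nm absorbance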
Spn MK inh – S. pneumoniae mevalonate kinase inhibition; purified MK, PK/LDH-coupled NADH absorbance 340 nm; inhibition, % at 10 µM; 0.48% of 65,000 active;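 active = ranked among the strongest by inhibition in the single 10 µM screen, a fixed top-ranked set picked for dose follow-up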
Abs 340nm – compound absorbs light at 340 nm; compound absorbance at 340 nm, fold over control; fold change at 10 µM; 65,000 tested, under 10 active; AID 708;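 active = at 10 µM dose, initial 340 nm absorbance at least 2 fold that of control wells; inactive = change under 2 fold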;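 also: initial absorbance extrapolated from kinetic A340 decline of NADH oxidation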
Spn DPM-DC inh – blocks S. pneumoniae diphosphomevalonate decarboxylase; purified DPM-DC, PK/LDH coupled NADH fluorescence; calls only at 10 µM; 0.49% of 65,000 active; AID 556;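 active = the 320 compounds with the highest percent inhibition in the single-dose primary screen, excluding strongly autofluorescent ones, cut at about 32% in these data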;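 also: kinetic rate of NADH fluorescence loss reporting ADP formed by the decarboxylase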
Autofluor 339 – intrinsic fluorescence of library compounds, ex339/em460 – biochemical, MLSMR library, data from DPM-DC assay, artefact control, profiling panel. compound autofluorescence, ex339/em460 nm, NADH buffer; active compounds read high; 1 = no-compound wells, NADH background. fluorescence fold increase at 10 µM. 5.5% of 65,000 active. AID 709;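 active = at 10 µM, mean starting fluorescence two-fold or more over control wells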;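 also: signal is the first read of a kinetic run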
Numbers without * were called inactive; i = inactive; / = not tested or not shown; + = active, no number.

SMILES	PMK inhibit	NADH enzymes	Spn MK inh	Abs 340nm	Spn DPM-DC inh	Autofluor 339
CC1c2nc3ccccc3n2C(CC(=O)NCc2ccccn2)C(=O)N1Cc1ccccc1 (centres undefined)	6.0	2.0%	6.0	0.98	i	1.05
O=C(CSc1oc(-c2ccco2)nc1S(=O)(=O)c1ccc(Cl)cc1)NCC1CCCO1 (centres undefined)	10.0	6.0%	8.0	0.98	i	1.06
CCOC(=O)c1ccccc1NC1c2ccccc2C(=O)N1C1CCN(C(=O)OCC)CC1 (centres undefined)	0.0	1.0%	5.0	0.99	/	2.43*
COC(=O)c1[nH]c2cccc(OC)c2c1NC(=O)CN1CCN(c2cccc(OC)c2)C(C)C1 (centres undefined)	10.0	13.0%	4.0	1.06	i	2.95*
CCOc1ccc(C(=O)N2CCC(C(=O)c3ccc4c(c3)OCCO4)CC2)cc1	11.0	3.0%	1.0	0.99	i	1.07
Cc1ccc(-c2nnn(CC(=O)N(CC(=O)NCC3CCCO3)c3ccc(F)c(Cl)c3)n2)o1 (centres undefined)	44.0*	15.0%	0.0	1.06	i	1.05
[O-][n+]1c2ccc3nonc3c2nn1-c1ccccc1Cl	14.0	6.0%	4.0	0.99	i	1.34
COCCNC(=O)CSc1nc(-c2ccc(OC)c(OC)c2)cc(C(F)(F)F)n1	14.0	7.0%	10.0	1.04	i	2.15*
O=C(Nc1ccc2oc(-c3ccncc3)nc2c1)c1ccccc1F	16.0	15.0%	14.0	1.05	/	3.71*
CCc1cc2c(=O)c(-c3nc4ccccc4[nH]3)coc2c(CN2CCC(C)CC2)c1O	6.0	5.0%	1.0	1.01	i	1.21
COC(=O)c1c(S(N)(=O)=O)c2ccccc2n1C	12.0	10.0%	7.0	1.03	/	2.08*
CCN(Cc1ccccc1)S(=O)(=O)c1ccc(C(=O)Nc2nnc(-c3ccccc3OC)o2)cc1	14.0	8.0%	2.0	1.06	/	3.78*
Cc1ccc2c(c1)cc(CN(Cc1ccccc1)C(=O)N(C)C)c1nnnn12	14.0	7.0%	7.0	0.99	i	1.03
COc1ccc(Oc2coc3cc(OC(=O)N4CCOCC4)ccc3c2=O)cc1	5.0	3.0%	5.0	1.06	i	1.1
COc1ccc(N(CC(O)Cn2nnc3ccccc32)S(=O)(=O)c2ccc(C)cc2)cc1 (centres undefined)	0.0	2.0%	5.0	0.99	i	1.09
COC(=O)c1ccc(C(=O)OC)c(NS(C)(=O)=O)c1	0.0	5.0%	13.0	1.03	i	1.23
CCN(C(=O)Cc1cccs1)c1nnc(-c2cccnc2)s1	13.0	5.0%	1.0	1.04	i	1.1
Cc1cc(N2CCN(C)CC2)nc2ccc(NC(=O)CCC(=O)NCc3ccco3)cc12	6.0	13.0%	7.0	1.06	i	3.49*
Cc1ccc(S(=O)(=O)c2cc3c(=O)n4cccc(C)c4nc3n(Cc3ccco3)c2=N)cc1C	8.0	11.0%	6.0	1	i	2.28*
COc1ccc(-c2onc3ccc(Cl)cc23)cc1OC	3.0	3.0%	5.0	1.14	i	1.47
Cc1cc2n(n1)C(c1ccc3c(c1)OCO3)Nc1ccccc1-2 (centres undefined)	1.0	3.0%	4.0	1.02	i	2.28*
Cc1cccn2c(=O)c3cc(C(=O)Nc4ccc(N(C)C)cc4)n(C)c3nc12	7.0	4.0%	5.0	1.11	i	1.27
O=c1c(C(c2nnnn2C2CCCCC2)N2CCCCC2)coc2ccc(Cl)cc12 (centres undefined)	19.0	6.0%	0.0	1.03	i	1.16
CCOc1cccc2cc(-c3cn4cc(C)ccc4n3)c(=O)oc12	5.0	3.0%	1.0	1.06	/	5.05*
CCCCNC(=O)c1cc2c(-c3ccc(Cl)cc3)nn(C)c2s1	0.0	1.0%	3.0	1.06	i	1.46
SMILES	PMK inhibit	NADH enzymes	Spn MK inh	Abs 340nm	Spn DPM-DC inh	Autofluor 339
COc1cccc2cc(-c3cn4cccc(C)c4n3)c(=O)oc12	0.0	0.0%	0.0	1.08	i	1.69
O=c1c[n+]([O-])c2ccccc2n1OCc1c(F)cccc1F	12.0*	6.0%	8.0	1.12	i	1.26
CCOC(=O)c1[nH]c(C)c(C(=O)OCC)c1C	0.0	0.0%	0.0	1.04	i	1.07
Cc1csc(Sc2nc3c(c(=O)[nH]c(=O)n3C)n2CCCc2ccccc2)n1	9.0	5.0%	6.0	1	i	1.06
Cc1ccc(CNC(=O)Cn2c(=O)oc3ccccc32)o1	14.0	7.0%	7.0	0.96	i	1.07
COc1ccc(-c2cc(C(F)(F)F)nc(SCC(=O)Nc3cc(C)on3)n2)cc1	10.0	7.0%	10.0	1.05	i	2.99*
COc1ccccc1CNCc1cc(OC)c(OC)cc1OC	22.0	25.0%	53.0*	1.08	i	1.09
Cc1nc(NC(C)c2ccccc2)c2oc3ccccc3c2n1 (centres undefined)	17.0	10.0%	8.0	1.04	i	1.11
Cc1cccn2c(=O)c3cc(C(=O)NC(C)C)c(=N)n(Cc4ccncc4)c3nc12	4.0	7.0%	9.0	1.04	/	3.72*
COc1ccc2nc3oc(C(=O)N4CCC(C(N)=O)CC4)cc3cc2c1	5.0	3.0%	0.0	1.06	/	5.11*
COC(=O)C1=C(C)NC(C)=C(C(=O)OC)C1c1cn(-c2ccccc2)nc1-c1ccco1	0.0	9.0%	11.0	1.07	i	1.5
COc1ccc(-c2nnc3ccc(SCC(=O)N4CCCC4)nn23)cc1	0.0	1.0%	3.0	1.08	i	1.06
CC1CN(c2nc3c(c(=O)n(C)c(=O)n3C)n2Cc2c(F)cccc2Cl)CC(C)O1 (centres undefined)	6.0	4.0%	7.0	1.03	i	1.07
COc1ccc(N2C(=O)c3ccccc3NC23CCCCC3)cc1	6.0	4.0%	2.0	1.05	/	2.2*
CC1(C)CC(=O)C(C=NCCN2CCN(CCc3ccccc3)CC2)=C(O)C1	+	3.0%	1.0	1.02	i	1.08
CCCCCCOC(=O)C(C#N)c1nc2ccccc2nc1N1CCCCC1 (centres undefined)	13.0	4.0%	3.0	1.01	i	1.07
CC1=C(C(=O)Nc2cc(C)ccn2)C(c2ccc(C)cc2)C2=C(CCCC2=O)N1 (centres undefined)	0.0	3.0%	5.0	1.07	/	2.29*
COCc1nc(-c2ccc(-c3ccc(C)cc3)nc2OC)no1	14.0	7.0%	0.0	1.03	i	1.89
Cc1ccc(CN2CC34C=CC(O3)C(C(=O)NCc3ccc5c(c3)OCO5)C4C2=O)cc1 (centres undefined)	0.0	3.0%	9.0	1.06	i	1.08
COc1ccc2[nH]c3c(NCCN(C(C)C)C(C)C)ncnc3c2c1	8.0	4.0%	0.0	1.1	/	3.73*
COC(=O)c1ccsc1NC(=O)c1ccc2c(c1)OCCO2	7.0	6.0%	5.0	1.07	/	2.13*
CC(=O)Nc1cccc(NC(=O)CSc2nnnn2Cc2ccccc2)c1	7.0	35.0%	/	0.97	+	0.41
CCCN(CCC)S(=O)(=O)c1ccc(C(=O)Nc2nnc(-c3cc(OC)cc(OC)c3)o2)cc1	8.0	6.0%	1.0	1.04	i	1.87
CSc1ccccc1NC(=O)c1ccco1	1.0	2.0%	5.0	1	i	1.12
CC(=O)N(CCO)Cc1cc2cc(C)cc(C)c2[nH]c1=O	14.0	14.0%	8.0	1.04	i	1.97
N#C/C(=C1/CCCCCN1)c1nc2ccccc2s1	12.0	4.0%	0.0	1.14	i	1.06
COC(=O)[C@H](CCSC)NC(=O)Nc1ccc(C)cc1C	0.0	0.0%	0.0	1.03	i	1.11
